In PubChem BioAssay (EPA / NIEHS):
Results filed as inconclusive are left out. Activity calls are given as the source filed them. Rule for the calls, unless noted: active = hit-call score of the fitted dose curve at least 0.9, where 1 is the maximum; inconclusive = response in the unintended direction; inactive = score below 0.9.

Legend:
[1] = ATG_TAL_CIS: Attagene CIS-FACTORIAL HepG2 Assay for human TAL Basal Promoter (AID 2282966; active = hit-call score of the fitted dose curve at least 0.9, where 1 is the maximum; inactive = score below 0.9;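 note: background control endpoint measuring basal TAL promoter reporter mRNA not a specific factor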); conditions: HepG2 Attagene cis-factorial TAL promoter reporter; actives raise or lower the signal
How it was run: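 RT-PCR plus capillary electrophoresis quantifies reporter mRNA induction in transiently transfected HepG2 cells after 24 h chemical treatment. DMSO serves as negative control and baseline for bidirectional fitting.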

[2] = ATG_TGFb_CIS: Attagene CIS-FACTORIAL HepG2 Assay for human Transforming Growth Factor (TGF) (AID 2282967; active = hit-call score of the fitted dose curve at least 0.9, where 1 is the maximum; inactive = score below 0.9); conditions: HepG2 Attagene CIS TGFb reporter, mRNA transcription; actives raise or lower the signal
How it was run: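 HepG2 cells transiently transfected with cis-promoter-driven multiple reporter units measure endogenous TF activity; reporter mRNA quantified at 24 h by RT-PCR, FAM labeling, HpaI digestion and capillary electrophoresis. Bidirectional fit vs DMSO.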

[3] = ATG_VDRE_CIS: Attagene CIS-FACTORIAL HepG2 Assay for human Vitamin D Receptor Element (VDRE) (AID 2282968; active = hit-call score of the fitted dose curve at least 0.9, where 1 is the maximum; inactive = score below 0.9); conditions: HepG2 VDRE cis-reporter transcription, actives raise or lower the signal
How it was run: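 Reporter mRNA induction, quantified by capillary electrophoresis of fluorescently labelled RT-PCR products, was read 24 h after dosing HepG2 cells carrying transiently transfected cis-regulated reporter units; gain or loss relative to DMSO.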

[4] = molecular target: Nuclear receptor subfamily 1 group I member 3 (Homo sapiens) (UniProt Q14994); assay: ATG_CAR_TRANS: Attagene TRANS-FACTORIAL HepG2 Assay for human Constitutive Androstane Receptor (CAR) (AID 2282969); conditions: HepG2 Attagene TRANS-FACTORIAL CAR reporter;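 note: activators raise reporter mRNA above DMSO so AC50 marks induction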
How it was run: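 Readout is reporter mRNA induction, quantified by fluorescent primer extension and capillary electrophoresis after RT-PCR. Cells were HepG2 transiently carrying chimeric NR-Gal4 constructs with GAL4-UAS reporters, treated for 24 h; activity scored upward from DMSO.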

[5] = molecular target: X-box-binding protein 1 (Homo sapiens) (UniProt P17861); assay: ATG_Xbp1_CIS: Attagene CIS-FACTORIAL HepG2 Assay for human X-box Binding Protein 1 (XBP1) (AID 2282972; active = hit-call score of the fitted dose curve at least 0.9, where 1 is the maximum; inactive = score below 0.9); conditions: HepG2 XBP1 cis-element reporter, Attagene multiplex; actives raise or lower the signal
How it was run: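 HepG2 cells transiently transfected with cis-regulated multiple reporter transcription units; endogenous transcription factor activity measured 24 hours after chemical dosing. Reporter mRNA quantified by RT-PCR, 6-FAM primer extension, HpaI digestion and capillary electrophoresis; bidirectional fitting versus DMSO.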

[6] = ATG_M_19_TRANS: Attagene TRANS-FACTORIAL HepG2 Assay for M19 Transcription Factor (Internal Marker) (AID 2282974); conditions: HepG2 Attagene TRANS-FACTORIAL M19 internal marker reporter
How it was run: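 HepG2 transiently transfected with GAL4-UAS multiplex reporter constructs, exposed 24 h; reporter RNA quantified by RT-PCR, 6-FAM labeling, HpaI digestion and capillary electrophoresis; internal background marker fitted upward versus DMSO.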

[7] = ATG_GAL4_TRANS: Attagene TRANS-FACTORIAL HepG2 Assay for GAL4 (Internal Marker) (AID 2282976); conditions: HepG2 Attagene TRANS GAL4 internal marker reporter
How it was run: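 In transfected human HepG2 liver cells dosed 24 h, GAL4 reporter mRNA serves as a baseline marker. Detection by RT-PCR with fluorescent capillary electrophoresis, activity fitted upward relative to DMSO.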

[8] = molecular target: Oxysterols receptor LXR-alpha (Homo sapiens) (UniProt Q13133); assay: ATG_LXRa_TRANS: Attagene TRANS-FACTORIAL HepG2 Assay for human Liver X Receptor alpha (LXRa) (AID 2282980); conditions: HepG2 Attagene TRANS reporter, LXRa transactivation
How it was run: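 Chemical-induced reporter mRNA measured by RT-PCR with fluorescent labelling and capillary electrophoresis after 24 h dosing of transiently transfected HepG2 cells expressing exogenous NR-Gal4 chimeras; increases scored against DMSO baseline.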

[9] = molecular target: Oxysterols receptor LXR-beta (Homo sapiens) (UniProt P55055); assay: ATG_LXRb_TRANS: Attagene TRANS-FACTORIAL HepG2 Assay for human Liver X Receptor beta (LXRb) (AID 2282981); conditions: HepG2 Attagene TRANS GAL4-LXRb reporter, mRNA
How it was run: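 Transient transfection HepG2 (multiplexed RTUs, GAL4-UAS); NR-Gal4 chimera; 24 h exposure; RNA → RT-PCR → 6-FAM primer extension → HpaI → CE; increase vs DMSO.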

[10] = molecular target: Hepatocyte nuclear factor 4-alpha (Homo sapiens) (UniProt P41235); assay: ATG_HNF4a_TRANS: Attagene TRANS-FACTORIAL HepG2 Assay for human Hepatocyte Nuclear Factor 4 alpha (HNF4a) (AID 2282982); conditions: HepG2 HNF4a transactivation reporter, mRNA readout
How it was run: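 Readout is fluorescent reporter-transcript fragments resolved by capillary electrophoresis after RT-PCR from HepG2 cells dosed for 24 h. Cells carried transfected GAL4-UAS reporter constructs measuring exogenous NR-GAL4 chimera activity; DMSO served as baseline.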

[11] = ATG_M_06_TRANS: Attagene TRANS-FACTORIAL HepG2 Assay for M06 Transcription Factor (Internal Marker) (AID 2282983); conditions: HepG2 Attagene TRANS M06 internal marker reporter;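 note: reporter transcript level by RT-PCR then capillary electrophoresis fluorescence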
How it was run: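 Cells: HepG2, transient multi-reporter transfection. Exposure: 24 h. Detection: RT-PCR, 6-FAM labelling, HpaI digestion (2 h, 37 °C), capillary electrophoresis. Baseline: DMSO.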

[12] = ATG_M_32_TRANS: Attagene TRANS-FACTORIAL HepG2 Assay for M32 Transcription Factor (Internal Marker) (AID 2282984); conditions: HepG2 Attagene TRANS M32 internal marker reporter;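 note: transcript level of a background control reporter unit measured by RT-PCR and capillary electrophoresis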
How it was run: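 Measures reporter mRNA induction in human HepG2 liver cells after 24 h chemical treatment. Transcripts from transiently transfected GAL4-UAS reporter units are amplified, fluorescently labelled and sized by capillary electrophoresis; gain of signal relative to DMSO.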

[13] = molecular target: Nuclear receptor subfamily 4 group A member 2 (Homo sapiens) (UniProt P43354); assay: ATG_NURR1_TRANS: Attagene TRANS-FACTORIAL HepG2 Assay for human Nuclear Receptor Related Protein 1 (NURR1) (AID 2282985); conditions: HepG2 Attagene TRANS reporter, mRNA readout
How it was run: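 Transient transfection of HepG2, human liver cells, with multiple GAL4-UAS reporter transcription units. Cells dosed 24 h, RNA isolated, reverse-transcribed, PCR-amplified, FAM-labelled, HpaI-digested, sized by capillary electrophoresis. DMSO served as negative control.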

[14] = molecular target: Transcriptional activator Myb (Homo sapiens) (UniProt P10242); assay: ATG_Myb_CIS: Attagene CIS-FACTORIAL HepG2 Assay for human Myeloblastosis (Myb) Proto-Oncogene Transcription Factor (AID 2282986; active = hit-call score of the fitted dose curve at least 0.9, where 1 is the maximum; inactive = score below 0.9); conditions: HepG2 Attagene CIS-FACTORIAL Myb reporter transcription; actives raise or lower the signal
How it was run: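 Transiently transfected HepG2 cells carrying a multiplexed cis-promoter reporter set report endogenous Myb activity after 24 h compound exposure. Reporter mRNA is read by RT-PCR with capillary electrophoresis of fluorescent products, fitted bidirectionally against DMSO.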

[15] = molecular target: Nuclear respiratory factor 1 (Homo sapiens) (UniProt Q16656); assay: ATG_NRF1_CIS: Attagene CIS-FACTORIAL HepG2 Assay for human Nuclear Respiratory Factor 1 (NRF1) Orphan Gene (AID 2282987; active = hit-call score of the fitted dose curve at least 0.9, where 1 is the maximum; inactive = score below 0.9); conditions: HepG2 NRF1 cis-element reporter, Attagene multiplex; actives raise or lower the signal
How it was run: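 HepG2 cells transiently transfected with multiple cis-regulated reporter units, exposed 24 h. Reporter mRNAs measured by RT-PCR, fluorescent labelling, HpaI digestion and capillary electrophoresis; bidirectional fitting against DMSO.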

[16] = molecular target: Glucocorticoid receptor (Homo sapiens) (UniProt P04150); assay: ATG_GR_TRANS: Attagene TRANS-FACTORIAL HepG2 Assay for human Glucocorticoid Receptor (GR) (AID 2282978); conditions: HepG2 Attagene TRANS GR reporter, mRNA transcription;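 note: activators score as hits since higher reporter transcript over DMSO is fitted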
How it was run: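 HepG2 cells transiently transfected with GAL4-UAS reporter units and exogenous GR-Gal4 chimera, dosed 24 h. Reporter mRNA by RT-PCR, FAM labeling, HpaI digest and capillary electrophoresis; gain-of-signal fit versus DMSO.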

[17] = molecular target: Steroid hormone receptor ERR1 (Homo sapiens) (UniProt P11474); assay: ATG_ERRa_TRANS: Attagene TRANS-FACTORIAL HepG2 Assay for human Estrogen-Related Receptor alpha (ERRa) (AID 2282971); conditions: HepG2 Attagene TRANS reporter, ERRa transactivation
How it was run: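 Reporter transcripts from ERRa-Gal4 chimera activity measured in transiently transfected human HepG2 cells 24 hours after dosing, using RT-PCR with 6-FAM primer extension, HpaI digestion and capillary electrophoresis; DMSO is baseline.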

[18] = molecular target: Estrogen-related receptor gamma (Homo sapiens) (UniProt P62508); assay: ATG_ERRg_TRANS: Attagene TRANS-FACTORIAL HepG2 Assay for human Estrogen-Related Receptor gamma (ERRg) (AID 2282977); conditions: HepG2 Attagene TRANS reporter, ERRg transactivation;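 note: hits increase reporter signal over DMSO so potencies reflect activators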
How it was run: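 HepG2 cells transiently transfected with multiplexed GAL4-UAS reporter units driven by chimeric NR-Gal4 proteins; 24 h exposure. Reporter mRNA quantified by RT-PCR, fluorescent labelling, HpaI digestion and capillary electrophoresis; gain of signal vs DMSO.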

[19] = molecular target: Bile acid receptor (Homo sapiens) (UniProt Q96RI1); assay: ATG_FXR_TRANS: Attagene TRANS-FACTORIAL HepG2 Assay for Farnesoid X Receptor (FXR) (AID 2282979); conditions: HepG2 Attagene TRANS FXR-GAL4 reporter transcription;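 note: hits raise reporter mRNA above DMSO so AC50 marks FXR activation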
How it was run: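 Reporter transcripts from transfected HepG2 cells were measured 24 h after dosing, using RT-PCR with capillary electrophoresis of 6-FAM-labelled fragments. The read-out reflects activity of exogenous FXR-Gal4 chimera on GAL4-UAS units, with induction relative to DMSO.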

Measured: outcome

Sequence of Hepatocyte nuclear factor 4-alpha (Homo sapiens) (P41235 whole entry, looked up, the tested form may be a part): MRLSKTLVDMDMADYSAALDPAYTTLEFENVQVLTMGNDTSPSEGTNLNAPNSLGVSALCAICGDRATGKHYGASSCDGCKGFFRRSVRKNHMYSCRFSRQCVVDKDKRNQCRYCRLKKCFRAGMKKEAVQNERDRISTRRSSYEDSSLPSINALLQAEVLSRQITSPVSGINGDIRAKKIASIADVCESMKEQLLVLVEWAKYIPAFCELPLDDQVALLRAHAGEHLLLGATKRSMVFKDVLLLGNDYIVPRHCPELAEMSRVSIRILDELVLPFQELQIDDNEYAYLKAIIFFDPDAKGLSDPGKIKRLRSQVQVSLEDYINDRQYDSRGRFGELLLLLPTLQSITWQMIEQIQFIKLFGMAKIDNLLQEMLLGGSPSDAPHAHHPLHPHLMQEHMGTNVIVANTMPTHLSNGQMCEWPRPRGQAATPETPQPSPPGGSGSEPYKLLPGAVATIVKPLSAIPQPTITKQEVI
Sequence of X-box-binding protein 1 (Homo sapiens) (P17861 whole entry, looked up): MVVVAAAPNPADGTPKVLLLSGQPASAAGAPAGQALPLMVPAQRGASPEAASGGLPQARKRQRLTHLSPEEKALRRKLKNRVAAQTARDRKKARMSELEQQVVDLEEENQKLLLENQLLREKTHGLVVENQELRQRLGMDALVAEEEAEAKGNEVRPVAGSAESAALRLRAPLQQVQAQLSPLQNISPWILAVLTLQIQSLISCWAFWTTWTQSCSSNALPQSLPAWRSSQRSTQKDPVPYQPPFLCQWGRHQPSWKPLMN
Sequence of Transcriptional activator Myb (Homo sapiens) (P10242 whole entry, looked up): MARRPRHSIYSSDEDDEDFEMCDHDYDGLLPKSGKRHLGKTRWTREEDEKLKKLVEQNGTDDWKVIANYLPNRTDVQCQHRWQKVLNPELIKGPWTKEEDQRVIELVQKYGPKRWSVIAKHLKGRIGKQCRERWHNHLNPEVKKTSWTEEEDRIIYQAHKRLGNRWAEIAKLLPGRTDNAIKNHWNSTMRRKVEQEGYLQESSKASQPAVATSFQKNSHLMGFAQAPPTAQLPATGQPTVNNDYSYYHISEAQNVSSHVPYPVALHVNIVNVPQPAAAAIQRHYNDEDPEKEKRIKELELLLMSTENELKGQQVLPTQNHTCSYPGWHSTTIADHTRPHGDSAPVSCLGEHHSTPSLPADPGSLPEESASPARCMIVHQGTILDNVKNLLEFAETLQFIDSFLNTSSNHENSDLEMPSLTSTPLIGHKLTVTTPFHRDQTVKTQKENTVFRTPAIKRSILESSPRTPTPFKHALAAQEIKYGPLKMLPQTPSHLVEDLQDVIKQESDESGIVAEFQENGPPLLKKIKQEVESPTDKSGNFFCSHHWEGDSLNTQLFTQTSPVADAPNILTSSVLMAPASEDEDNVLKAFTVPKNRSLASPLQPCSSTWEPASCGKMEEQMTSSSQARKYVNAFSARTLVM
Sequence of Oxysterols receptor LXR-alpha (Homo sapiens) (Q13133 whole entry, looked up, the tested form may be a part): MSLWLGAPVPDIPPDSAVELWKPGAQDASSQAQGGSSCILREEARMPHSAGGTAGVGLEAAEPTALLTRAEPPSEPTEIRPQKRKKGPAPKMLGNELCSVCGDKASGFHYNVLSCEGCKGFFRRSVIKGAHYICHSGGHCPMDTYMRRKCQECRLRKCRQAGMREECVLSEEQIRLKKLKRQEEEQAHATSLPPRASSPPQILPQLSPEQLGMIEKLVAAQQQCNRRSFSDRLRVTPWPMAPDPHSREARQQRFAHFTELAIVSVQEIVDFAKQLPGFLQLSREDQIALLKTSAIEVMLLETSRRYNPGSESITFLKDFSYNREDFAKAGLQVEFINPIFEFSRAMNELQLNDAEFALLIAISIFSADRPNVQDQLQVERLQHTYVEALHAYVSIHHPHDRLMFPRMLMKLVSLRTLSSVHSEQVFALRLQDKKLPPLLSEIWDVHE
Sequence of Oxysterols receptor LXR-beta (Homo sapiens) (P55055 whole entry, looked up, the tested form may be a part): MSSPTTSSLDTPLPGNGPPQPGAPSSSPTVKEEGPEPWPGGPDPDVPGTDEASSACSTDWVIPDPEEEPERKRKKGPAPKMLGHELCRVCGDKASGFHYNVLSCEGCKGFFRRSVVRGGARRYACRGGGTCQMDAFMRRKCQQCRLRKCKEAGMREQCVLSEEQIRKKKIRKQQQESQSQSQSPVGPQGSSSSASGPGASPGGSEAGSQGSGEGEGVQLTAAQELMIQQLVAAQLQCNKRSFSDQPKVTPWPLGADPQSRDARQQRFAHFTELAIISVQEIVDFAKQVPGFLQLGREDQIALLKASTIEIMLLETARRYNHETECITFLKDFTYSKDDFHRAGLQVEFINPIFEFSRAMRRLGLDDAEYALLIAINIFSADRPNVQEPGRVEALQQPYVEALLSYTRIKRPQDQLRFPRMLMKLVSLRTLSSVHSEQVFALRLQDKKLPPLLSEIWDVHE
Sequence of Nuclear receptor subfamily 4 group A member 2 (Homo sapiens) (P43354 whole entry, looked up, the tested form may be a part): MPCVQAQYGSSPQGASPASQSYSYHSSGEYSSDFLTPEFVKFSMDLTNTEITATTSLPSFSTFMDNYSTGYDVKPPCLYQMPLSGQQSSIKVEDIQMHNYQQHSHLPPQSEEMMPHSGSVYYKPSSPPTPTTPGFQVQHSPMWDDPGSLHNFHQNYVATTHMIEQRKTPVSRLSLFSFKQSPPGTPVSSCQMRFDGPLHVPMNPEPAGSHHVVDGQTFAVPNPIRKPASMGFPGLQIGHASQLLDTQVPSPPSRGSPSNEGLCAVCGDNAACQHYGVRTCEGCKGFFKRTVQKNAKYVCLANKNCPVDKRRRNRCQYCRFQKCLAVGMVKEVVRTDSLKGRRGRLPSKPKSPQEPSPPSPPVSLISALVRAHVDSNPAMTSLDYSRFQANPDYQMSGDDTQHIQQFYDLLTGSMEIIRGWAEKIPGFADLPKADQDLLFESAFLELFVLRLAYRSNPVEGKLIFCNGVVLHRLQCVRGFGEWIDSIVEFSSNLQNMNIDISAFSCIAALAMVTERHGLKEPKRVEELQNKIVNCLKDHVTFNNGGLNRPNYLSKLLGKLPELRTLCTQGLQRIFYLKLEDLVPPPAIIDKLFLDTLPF
Sequence of Nuclear respiratory factor 1 (Homo sapiens) (Q16656 whole entry, looked up): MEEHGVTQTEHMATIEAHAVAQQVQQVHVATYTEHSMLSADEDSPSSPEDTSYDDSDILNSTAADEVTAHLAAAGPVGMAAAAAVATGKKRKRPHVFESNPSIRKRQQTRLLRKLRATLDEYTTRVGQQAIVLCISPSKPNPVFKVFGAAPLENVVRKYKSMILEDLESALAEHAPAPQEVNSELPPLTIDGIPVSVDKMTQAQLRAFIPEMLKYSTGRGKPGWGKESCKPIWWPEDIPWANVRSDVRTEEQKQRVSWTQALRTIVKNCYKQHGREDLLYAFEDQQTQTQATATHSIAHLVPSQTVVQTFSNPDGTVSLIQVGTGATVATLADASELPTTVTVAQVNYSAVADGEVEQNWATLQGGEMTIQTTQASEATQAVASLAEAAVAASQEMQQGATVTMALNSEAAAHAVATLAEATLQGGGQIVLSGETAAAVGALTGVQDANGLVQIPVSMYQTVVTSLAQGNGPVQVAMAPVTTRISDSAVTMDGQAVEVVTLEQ
Sequence of Nuclear receptor subfamily 1 group I member 3 (Homo sapiens) (Q14994 whole entry, looked up, the tested form may be a part): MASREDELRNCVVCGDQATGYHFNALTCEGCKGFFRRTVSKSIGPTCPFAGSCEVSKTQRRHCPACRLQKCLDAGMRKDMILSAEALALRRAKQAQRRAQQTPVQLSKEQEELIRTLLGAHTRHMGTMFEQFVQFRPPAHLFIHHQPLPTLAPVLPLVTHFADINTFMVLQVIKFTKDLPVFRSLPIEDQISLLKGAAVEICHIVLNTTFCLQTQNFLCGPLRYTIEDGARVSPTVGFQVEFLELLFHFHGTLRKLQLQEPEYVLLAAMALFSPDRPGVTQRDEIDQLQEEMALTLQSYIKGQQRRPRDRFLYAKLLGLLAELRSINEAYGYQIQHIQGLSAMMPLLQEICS
Sequence of Glucocorticoid receptor (Homo sapiens) (P04150 whole entry, looked up, the tested form may be a part): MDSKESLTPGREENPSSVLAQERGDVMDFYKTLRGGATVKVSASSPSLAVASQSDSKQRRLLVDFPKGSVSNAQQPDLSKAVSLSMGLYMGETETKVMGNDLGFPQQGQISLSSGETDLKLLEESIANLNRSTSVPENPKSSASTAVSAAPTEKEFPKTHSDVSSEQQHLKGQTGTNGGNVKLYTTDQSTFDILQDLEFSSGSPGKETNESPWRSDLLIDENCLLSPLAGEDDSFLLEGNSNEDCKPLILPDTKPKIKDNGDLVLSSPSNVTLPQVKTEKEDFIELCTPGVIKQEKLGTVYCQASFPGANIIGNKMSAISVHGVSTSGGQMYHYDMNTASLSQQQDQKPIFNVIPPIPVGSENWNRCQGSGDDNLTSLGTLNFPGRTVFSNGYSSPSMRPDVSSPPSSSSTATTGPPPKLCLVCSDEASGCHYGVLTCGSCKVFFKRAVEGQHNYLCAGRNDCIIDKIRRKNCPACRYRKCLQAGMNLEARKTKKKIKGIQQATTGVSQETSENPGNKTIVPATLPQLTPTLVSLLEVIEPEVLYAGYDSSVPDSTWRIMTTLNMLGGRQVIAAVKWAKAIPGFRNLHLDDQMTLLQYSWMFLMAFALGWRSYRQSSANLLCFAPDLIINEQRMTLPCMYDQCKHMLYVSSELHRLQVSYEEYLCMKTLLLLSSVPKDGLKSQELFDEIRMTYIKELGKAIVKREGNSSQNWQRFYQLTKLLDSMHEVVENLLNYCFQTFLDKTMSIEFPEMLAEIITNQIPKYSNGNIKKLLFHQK
Sequence of Bile acid receptor (Homo sapiens) (Q96RI1 whole entry, looked up, the tested form may be a part): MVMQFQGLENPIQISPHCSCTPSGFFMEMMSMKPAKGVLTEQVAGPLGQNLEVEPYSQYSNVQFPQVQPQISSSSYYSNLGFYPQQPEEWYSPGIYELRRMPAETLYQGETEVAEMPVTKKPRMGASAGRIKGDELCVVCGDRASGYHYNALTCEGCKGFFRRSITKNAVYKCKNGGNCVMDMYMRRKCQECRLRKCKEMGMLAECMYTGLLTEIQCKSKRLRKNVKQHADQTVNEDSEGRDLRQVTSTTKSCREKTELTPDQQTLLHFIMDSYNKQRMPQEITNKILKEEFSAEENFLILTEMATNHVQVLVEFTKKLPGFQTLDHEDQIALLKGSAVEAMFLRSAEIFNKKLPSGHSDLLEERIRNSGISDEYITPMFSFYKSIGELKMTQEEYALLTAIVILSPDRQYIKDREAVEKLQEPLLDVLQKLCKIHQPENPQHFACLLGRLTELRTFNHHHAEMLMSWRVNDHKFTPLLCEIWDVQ

CCCCCCCCCCCCCCCCCC(=O)OCC(CC)CCCC (stereo not given)
inactive: [1] | [2] | [3] | [4] | [5] | [6] | [7] | [8] | [9] | [10] | [11] | [12] | [13]

CCC(=O)OCCC(C)CCC=C(C)C (stereo not given)
inactive: [1] | [2] | [3] | [4] | [5] | [6] | [7] | [9] | [10] | [12] | [13] | [14] | [15]

N#Cc1ccc(CC(=NNC(=O)Nc2ccc(OC(F)(F)F)cc2)c2cccc(C(F)(F)F)c2)cc1
inactive: [1] | [2] | [3] | [4] | [5] | [6] | [7] | [16] | [9] | [14] | [15]

CCCC(=O)C(C)=O
inactive: [1] | [2] | [3] | [4] | [17] | [5] | [18] | [19] | [11] | [14] | [15]

CCCCCCCCCCCCCCCC(=O)O
inactive: [1] | [2] | [3] | [4] | [5] | [7] | [11] | [12] | [13] | [14]

CC1=CC(=O)NS(=O)(=O)O1
inactive: [1] | [2] | [3] | [4] | [5] | [6] | [8] | [9] | [10] | [11] | [12] | [15]

CCCCOCCOCCSC#N
inactive: [1] | [2] | [3] | [4] | [5] | [6] | [7] | [16] | [9] | [10] | [11] | [12] | [14] | [15]

CC(C)(CO)[N+](=O)[O-]
inactive: [1] | [2] | [3] | [4] | [5] | [6] | [7] | [16] | [8] | [9] | [10] | [12] | [13] | [14] | [15]

CC(C)CCCCCCCOC(=O)c1ccc(C(=O)OCCCCCCCC(C)C)c(C(=O)OCCCCCCCC(C)C)c1
inactive: [1] | [2] | [3] | [4] | [5] | [6] | [16] | [8] | [10] | [11] | [12] | [15]

Cc1c(N(C)C)c(=O)n(-c2ccccc2)n1C
inactive: [1] | [2] | [3] | [4] | [5] | [7] | [19] | [8] | [9] | [11] | [12] | [13] | [14] | [15]
